The campaign covered roughly 2,300 compounds. About 330 (14%) showed activity. Not all results are given here. Unmarked numbers belong to inactive results.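 The calls were made as follows: active = median modified Z-score above 1.96; inactive = 1.96 or below.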
The molecules below were run on HepG2 Srxn1-GFP reporter cells (+30 nM CDDO-Me) (assay: Srxn1-GFP intensity median modified Z-score relative to plate median; higher = stronger NRF2 / oxidative stress reporter activation, active = hit call of the paper). Settings: 10 µM; exposure time: 24h.
In short: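 The modified Z-score of GFP intensity was computed per plate, and the median over replicates is reported. HepG2 Srxn1-GFP BAC reporter cells in three replicate plates were treated for 24 h with compound at 10 μM plus an NRF2 activator at 30 nM (≤0.1% DMSO). Per-cell cytoplasmic GFP came from confocal images, excluding those with under 100 cells, and scaling used 1.4826 × median absolute deviation.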

Row | SMILES | Srxn1-GFP intensity median modified Z-score
1 | CC(=O)Oc1c(C)cccc1C(=O)O [euspeclibcmpd1264] | -0.393
2 | COc1cc(C(=O)O)cc(OC)c1O | 1.18
3 | CC(C)CCCC(C)C1CCC2C3=CCC4CC(O)CCC4(C)C3CCC21C (stereo not drawn) [euspeclibcmpd1991] | -0.131
4 | CC(C)(/N=N/C(C)(C)C(=N)N)C(=N)N [euspeclibcmpd1744] | -0.295
5 | CCOc1ccc(C(=O)c2ccc(O)c(O)c2O)cc1 [euspeclibcmpd1369] | 0.486
6 | CC[C@@]1(O)CC(=O)c2c(cc3c(O)c4c(O)ccc(O)c4c(O)c3c2O)C1C(=O)OC (some centres undefined) [euspeclibcmpd1470] | 70.7 (active)
7 | N=c1[nH]ccs1 [euspeclibcmpd1106] | 0.0281
8 | Nc1ccc(S(=O)(=O)N=c2cnc3ccccc3[nH]2)cc1 [euspeclibcmpd2157] | 0.000648
9 | CC(C)(CO)C(=O)C(O)NCCC(=O)NCCSSCCNC(=O)CCNC(=O)C(O)C(C)(C)CO (centres undefined) [euspeclibcmpd1231] | -0.621
10 | C/C(=C\CO)CC[C@H](C)CCC[C@H](C)CCCC(C)C [euspeclibcmpd1621] | -0.0936
11 | CON=C(C(=O)NC1C(=O)N2C(C(=O)O)=C(CSC(=O)c3ccco3)CSC12)c1csc(=N)[nH]1 (centres undefined) [euspeclibcmpd692] | -0.296
12 | Cc1cc(C(=O)NCCCn2cncn2)no1 | 1.31
13 | CC(C)C=CC=CCC(=O)N[C@@H](CC(N)=O)C(=O)N[C@@H]1C(=O)N[C@H](c2ccc(O)cc2)C(=O)N[C@H](CCCN)C(=O)N[C@H]([C@H](C)O)C(=O)N[C@@H](c2ccc(O)cc2)C(=O)N[C@H](c2ccc(O)cc2)C(=O)N[C@@H]([C@H](C)O)C(=O)N[C@@H](Cc2ccccc2)C(=O)N[C@H](CCCN)C(=O)N[C@@H](c2ccc(O[C@@H]3O[C@H](CO)[C@H](O)[C@@H](O)[C@@H]3O[C@@H]3O[C@H](CO)[C@@H](O)[C@H](O)[C@H]3O)cc2)C(=O)NC(C(C)O)C(=O)N[C@@H](c2ccc(O)cc2)C(=O)NCC(=O)N[C@@H](CC(C)C)C(=O)N[C@H](C)C(=O)N[C@@H](c2ccc(O)c(Cl)c2)C(=O)O[C@@H]1C(N)=O (some centres undefined) [euspeclibcmpd1079] | 0.139
14 | O=C(O[C@@H]1Cc2c(O)cc(O)cc2O[C@@H]1c1cc(O)c(O)c(O)c1)c1cc(O)c(O)c(O)c1 [euspeclibcmpd1546] | 1.25
15 | CCCCCC(=O)O[C@]1(C(C)=O)CCC2C3CC=C4CC(=O)CC[C@]4(C)C3CC[C@@]21C (some centres undefined) [euspeclibcmpd155] | 13.5 (active)
16 | COc1cc(C(=O)O)cc(OC)c1O [euspeclibcmpd1648] | 0.178
17 | CCc1cn(C2OCC(O)C2CO)c(=O)[nH]c1=O (centres undefined) [euspeclibcmpd543] | -0.196
18 | Cc1c(Cl)cccc1Nc1ccccc1C(=O)O [euspeclibcmpd1068] | 4.04 (active)
19 | O=C(Nc1ccccc1)OCC(CN1CCCCC1)OC(=O)Nc1ccccc1 (centres undefined) [euspeclibcmpd499] | -0.575
20 | NC(C(=O)C(=O)O)C(O)O (centres undefined) [euspeclibcmpd1337] | -0.207

Row | SMILES | Srxn1-GFP intensity median modified Z-score
21 | CCc1c2c(nc3ccc(OC(=O)N4CCC(N5CCCCC5)CC4)cc13)-c1cc3c(c(=O)n1C2)COC(=O)C3(O)CC (centres undefined) [euspeclibcmpd1960] | -0.421
22 | C[C@@H]1CC2C3CC(F)=C4CC(=O)C=C[C@]4(C)[C@@]3(F)[C@@H](O)C[C@]2(C)[C@@]1(O)C(=O)CO (some centres undefined) [euspeclibcmpd415] | -0.177
23 | OC[C@H]1O[C@H](O[C@H]2[C@H](O)[C@@H](O)[C@H](O)O[C@@H]2CO)[C@H](O)[C@@H](O)[C@@H]1O [euspeclibcmpd2088] | -0.629
24 | CC(=O)OC1CCC23C(=O)OC45CCC(c6coc(O)c6)C4(C)CCC2C5CCC3(O)C1 (centres undefined) [euspeclibcmpd1387] | -1.25
25 | CO[C@H]1C[C@H](O[C@@H]2C(C)C(=O)O[C@H](C)[C@H](C)[C@H](OC(C)=O)C(C)C(=O)[C@@]3(CO3)C[C@H](C)[C@H](OC3O[C@H](C)C[C@H](N(C)C)[C@H]3OC(C)=O)[C@H]2C)O[C@@H](C)[C@@H]1OC(C)=O (some centres undefined) [euspeclibcmpd623] | -0.159
26 | N#C[C@@H]1C[C@@H]2C[C@@H]2N1C(=O)C(N)C12CC3CC(CC(O)(C3)C1)C2 (some centres undefined) [euspeclibcmpd1283] | -0.27
27 | O=C(CCCl)NCCc1ccccc1 [euspeclibcmpd2364] | 0.0303
28 | CC(CN(C)C)CN1c2ccccc2Sc2ccccc21 (stereo not drawn) [euspeclibcmpd308] | -0.246
29 | CO[C@H]1CC(O[C@@H]2/C(C)=C/C[C@@H]3C[C@@H](C[C@]4(C=C[C@H](C)[C@@H](C5CCCCC5)O4)O3)OC(=O)C3=CC(C)[C@@H](O)[C@H]4OC/C(=C\C=C\[C@@H]2C)[C@@]34O)O[C@@H](C)C1O[C@H]1C[C@H](OC)[C@@H](O)[C@H](C)O1 (some centres undefined) [euspeclibcmpd131] | 8.87 (active)
30 | O=C(OCC(O)CO)c1ccccc1N=c1cc[nH]c2cc(Cl)ccc12 (centres undefined) [euspeclibcmpd1054] | 4.38 (active)
31 | Cc1ccc(C(=O)Oc2cccc3cccnc23)cc1 | 0.989
32 | CCC(=O)O[C@]1(C(=O)SCF)[C@H](C)CC2C3CC(F)=C4CC(=O)C=C[C@]4(C)C3(F)[C@@H](O)C[C@@]21C (some centres undefined) [euspeclibcmpd975] | -0.942
33 | CC(=O)O[C@]1(C(C)=O)CCC2C3CC(C)=C4CC(=O)CC[C@]4(C)C3CC[C@@]21C (some centres undefined) [euspeclibcmpd178] | -0.198
34 | O=S(=O)(O)c1cc(N=C=S)ccc1C=Cc1ccc(N=C=S)cc1S(=O)(=O)O [euspeclibcmpd1825] | -0.132
35 | COC1CC2CCC(C)C(O)(O2)C(=O)C(=O)N2CCCCC2C(=O)OC(C(C)CC2CCC(O)C(OC)C2)CC(=O)/C(C)=C/C(C)C(O)C(OC)C(=O)C(C)CC(C)/C=C/C=C/C=C/1C (centres undefined) [euspeclibcmpd645] | 2.8 (active)
36 | COC(=O)C1CCN(C(=O)C(OC(=O)C2CCC(=O)NC2)C(C)C)CC1 (centres undefined) | 0.378
37 | CC(=O)N[C@@H]1[C@@H](OC(C)C(=O)O)[C@H](O)[C@@H](CO)O[C@H]1O (some centres undefined) [euspeclibcmpd2433] | -0.153
38 | COc1cc(OC)c2c(=O)c(-c3ccccc3)c(C)oc2c1OC [euspeclibcmpd2303] | 1.35
39 | CS(=O)(=O)c1ccc(-c2coc(O)c2-c2ccccc2)cc1 [euspeclibcmpd2038] | -0.358
40 | CCC1(CC)C(=O)CC=NC1=O [euspeclibcmpd1119] | -0.354

Row | SMILES | Srxn1-GFP intensity median modified Z-score
41 | N=c1[nH]cnc2[nH]cnc12 [euspeclibcmpd349] | -0.183
42 | CC1C(=NO)C[C@@H]2C[C@H]1C2(C)C (some centres undefined) [euspeclibcmpd1398] | -0.67
43 | CCCCCCCCCCCCCCCC(=O)OCC(O)c1oc(O)c(O)c1O (centres undefined) [euspeclibcmpd862] | -0.777
44 | CN(C)CCCN1c2ccccc2Sc2ccccc21 [euspeclibcmpd252] | 0.744
45 | Nc1ccc(S(=O)(=O)c2ccc(N)cc2)cc1 [euspeclibcmpd82] | 0
46 | CC(=O)O[C@]1(C)CC[C@@]23CC1C(C)(C)[C@@H]2CC[C@H]3C [euspeclibcmpd1510] | 3.58 (active)
47 | C[C@H]1CC2C3CC=C4CC(=O)C=C[C@]4(C)[C@@]3(F)[C@@H](O)C[C@]2(C)[C@@]1(O)C(=O)COP(=O)(O)O (stereo partly drawn) [euspeclibcmpd2288] | -0.294
48 | CC(=O)Nc1ccc(OC(=O)c2ccccc2O)cc1 [euspeclibcmpd1988] | -0.258
49 | Cc1c(NC(=O)c2ccsc2)c(=O)n(-c2ccccc2)n1C | 0.403
50 | COC1C(=O)C(=O)c2c(cc3oc(C(C)=O)c(O)c3c2O)C1=O (centres undefined) [euspeclibcmpd1523] | 0.196
51 | CCCCCCCCCCCCC(C(=O)O)C(C)C(=O)O (stereo not drawn) [euspeclibcmpd1524] | 0.456
52 | COc1cc2c(cc1OC)C1C(=O)c3ccc4c(c3O[C@@H]1CO2)C=CC(C)(C)O4 (some centres undefined) [euspeclibcmpd1734] | 12.7 (active)
53 | CC1C(=O)O[C@H]2CC34[C@H]5CC(C(C)(C)C)C36C(=O)C(O)O[C@H]6OC4(C(=O)O5)[C@@]12O (some centres undefined) [euspeclibcmpd2300] | -0.422
54 | CCCCCCOC(=O)N=C(N)c1ccc(NCc2nc3cc(C(=O)N(CCC(=O)OCC)c4ccccn4)ccc3n2C)cc1 [euspeclibcmpd2169] | 0.57
55 | C=C[C@](C)(O)CC[C@@H]1[C@@]2(C)CCCC(C)(C)[C@@H]2CC[C@]1(C)O [euspeclibcmpd2213] | 2.3 (active)
56 | COc1cc(C(=O)OCCCN2CCCN(CCCOC(=O)c3cc(OC)c(OC)c(OC)c3)CC2)cc(OC)c1OC [euspeclibcmpd1946] | 6.07 (active)
57 | CC=C(C1=CC(=O)C(OC)=CC1=O)c1ccccc1 [euspeclibcmpd1693] | 3.26 (active)
58 | Cc1nc(COP(=O)(O)O)cc2c1[O][Mn][O]c1c(cc(COP(=O)(O)O)nc1C)CN(CC(=O)O)CCN(CC(=O)O)C2 [euspeclibcmpd2441] | 1.06
59 | CC(C)(O)[C@@H]1CC[C@](C)([C@H]2[C@@H](O)C[C@@]3(C)C4C[C@H](O[C@@H]5O[C@H](CO)[C@@H](O)[C@H](O)[C@H]5O)C5C(C)(C)[C@@H](O[C@@H]6OC[C@@H](O)[C@H](O)[C@H]6O)CC[C@@]56C[C@@]46CC[C@]23C)O1 (some centres undefined) [euspeclibcmpd1691] | -0.304
